Many of the other results were omitted from the sample, so hits are more common in it than they were.
Cycloheximide cs: counter-screen hit for Shiga toxin inhibitors, cycloheximide. cell reporter, cycloheximide protein synthesis inhibition counterscreen. actives 12% (n = 300,000). max response, %; in the data active means max response mostly above about 13%, no sharp cut-off; inactive means mostly below about 14%; further: read at 38.3 µM for the half of the compounds with a filed dose; 0% is about no effect
Sm TGR inh: S. mansoni TGR enzyme inhibition | purified TGR, DTNB reduction, TNB absorbance 405 nm | AID 485364 | actives 3% (n = 360,000) | Q962Y6 | Potency, µM (highest dose often 114 µM), inactives show at the highest dose activity change, negative = inhibition, most hits filed as inhibitors; further: potency means the concentration at half of the fitted maximal effect; on the % scale 0 is the no-effect control and ±100 the full control effect; nearly all actives have a fitted effect of over 60% in size
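Kinetic colorimetric format: TGR-catalysed, NADPH-driven DTNB reduction monitored via TNB absorbance. Enzyme dispensed at 20 nM; compound exposure 15 min at room temperature before reaction start.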
Tb PYK inh: inhibitors of Trypanosoma brucei pyruvate kinase. Q57TT1. TbPYK enzyme, Kinase-Glo Plus ATP luminescence, 45 min. Potency, µM (doses to about 76.8 µM), inactives show at the top dose activity, negative = inhibition, usual class: inhibitors. actives 0.12% (n = 410,000). AID 624173; further: potency means the concentration at half of the fitted maximal effect; on the % scale 0 is the no-effect control and ±100 the full control effect; nearly all actives have a fitted effect of over 50% in size
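TbPYK + substrate in 50 mM TEA pH 7.2, 100 mM KCl, 10 mM MgCl2, 0.05% BSA, 0.01% Tween-20; cpd pinned; ADP 130 uM final; 45 min RT; Kinase-Glo Plus 10 min; luminescence endpoint.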
Giardia FBPA inh: inhibitors of Giardia lamblia fructose-1,6-bisphosphate aldolase. A8B2U2. purified Giardia FBPA. Potency, µM (highest dose often 59.6 µM), for inactives: at the top dose activity, negative = inhibition, actives largely listed as inhibitors. actives 0.71% (n = 290,000). AID 2451; further: potency means the concentration at half of the fitted maximal effect; on the % scale 0 is the no-effect control and ±100 the full control effect; nearly all actives have a fitted effect of over 55% in size
Target sequence (A8B2U2 whole entry, looked up): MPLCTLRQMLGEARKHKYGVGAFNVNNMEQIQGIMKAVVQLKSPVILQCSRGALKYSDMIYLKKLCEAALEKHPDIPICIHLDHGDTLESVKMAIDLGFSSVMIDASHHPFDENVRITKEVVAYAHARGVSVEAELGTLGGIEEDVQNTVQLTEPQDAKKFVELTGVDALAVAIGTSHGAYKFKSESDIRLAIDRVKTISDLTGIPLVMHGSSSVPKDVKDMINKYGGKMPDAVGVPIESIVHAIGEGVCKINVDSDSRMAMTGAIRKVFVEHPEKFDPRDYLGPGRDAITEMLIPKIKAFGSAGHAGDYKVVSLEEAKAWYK
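40 nM FBPA preincubated 10 min at RT with compound (up to 57.5 uM final), then substrate plus GAPDH/TPI/NAD/arsenate coupling and diaphorase/resazurin added. Fluorescence read after 20 min at RT, 525/598 nm.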
Shiga toxin inh: Shiga toxin inhibition; AID 2315; inhibition, % at 38.7 µM; actives 9.2% (n = 290,000); Vero cells, Shiga toxin protein synthesis inhibition reporter; in the data active means inhibition mostly above about 28%, no sharp cut-off; inactive means mostly below about 43%; further: 0% is about no effect
LmPK inh: LmPK (Leishmania mexicana) enzyme inhibition; actives 0.37% (n = 290,000); purified LmPK, Kinase-Glo ATP luminescence, 1 h; Potency, µM (top dose mostly 57.5 µM), inactives show at the highest dose activity change, negative = inhibition, hits mostly inhibitors; further: potency means the concentration at half of the fitted maximal effect; on the % scale 0 is the no-effect control and ±100 the full control effect
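Purified LmPK (0.1 nM) converted ADP (0.1 mM) to ATP with PEP (0.5 mM) in imidazole buffer pH 7.2 with KCl and MgCl2, 1 h at room temperature. ATP was read by Kinase-Glo luminescence; data normalized to uninhibited and no-enzyme controls.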
* = called active by the depositor; ? = inconclusive; / = not tested or not shown; + = active, no number; [ ] = another dose, or the depositor's remark. Unless noted, the call rests on the fitted dose curve; in most records, active means well fitted curve in the direction sought with a large enough effect; inconclusive means small, poorly fitted or top-dose-only effect, or another doubt; inactive means no such curve, though single readings can be large; an effect the other way counts as inactive or inconclusive.

SMILES	Cycloheximide cs	Sm TGR inh	Tb PYK inh	Giardia FBPA inh	Shiga toxin inh	LmPK inh
Cc1ccc(-c2csc3nc(C)n(N)c(=O)c23)o1	46*	?	-6%	4%	47*	-3%
CC(=O)N1CCN(CCN=CC2=C(O)CC(c3cccs3)CC2=O)CC1 (stereo not drawn)	19	45µM*	-7%	-1%	-2	-1%
COc1cc(C(C)C)c2c(c1)S(=O)(=O)N(COc1cc(=O)n3cccc(OCCN4CCCCC4)c3n1)C2=O	-9	/	/	2%	-17	/
O=C(Nc1cccc(O)c1)c1cc(-c2cccs2)on1	30*	-9%	0%	-5%	77*	-17%
C=CCc1ccc(OCCCCNC2CCCC2)c(OC)c1	-4	6%	44%	?	-14	0%
COc1ccc(-n2nc(C(=O)NCC(=O)N3CCOCC3)c3ccccc3c2=O)c(OC)c1	3	-4%	-4%	5%	16	3%
Cc1ccc(-c2cc(-c3ccc(C)o3)nc(N)c2C#N)cc1	-2	3.2µM*	28µM*	?	10	-24%
CCOc1ccc(C(=O)/C=C/Nc2ccc(S(=O)(=O)Nc3onc(C)c3C)cc2)cc1	20*	3%	-11%	12%	85*	0%
COC(=O)c1c[nH]c(=S)n1Cc1ccccc1	/	/	-29%	/	/	/
Cc1ccc(Cn2c(=O)c3ccccc3n3c(-c4cccc(O)c4)nnc23)cc1	/	-3%	-4%	/	/	/
C[n+]1c(/C=C/c2ccc(O)cc2)ccc2ccccc21	50*	6%	5%	-2%	64*	-1%
CCOCCCNC1=C(Cl)C(=O)c2ccccc2C1=O	36*	1.8µM*	?	-24%	72*	?
Cc1cc(=O)oc2c(C)c(OCC(=O)Nc3cccnc3)ccc12	31*	2%	-2%	-4%	41*	3%
CCCC(=O)NC(=S)Nc1ccc(C(C)=O)cc1	55*	-23%	0%	0%	57*	0%
COc1cc(OC)c(NC(=O)c2noc3c2CSc2ccccc2-3)cc1Cl	/	2.5µM*	6%	/	/	/
Cc1ccc(-c2noc(C3CCCN(C(=O)c4ccccc4Br)C3)n2)o1 (stereo not drawn)	28*	?	-20%	4%	71*	2%
COc1ccc(C(=O)n2nc(-c3ccco3)nc2NCc2cccs2)cc1	/	11µM*	-18%	/	/	/
CCCCC(=O)Nc1ccc(NC(=O)c2cnccn2)cn1	25*	/	-6%	-7%	27	-3%
CC(=O)c1ccc(OCc2cc(C(=O)N3CCCCC3c3cccnc3)no2)cc1 (stereo not drawn)	54*	?	0%	/	81*	0%
Nc1ccc(S(=O)(=O)Nc2ccc(Cl)nn2)cc1	-2	0%	-8%	5%	26	5%
CCC(c1c(C)[nH]oc1=O)c1c(C)[nH]oc1=O	2	25µM*	-10%	-18%	-10	0%
CN(c1ccc(O)cc1)S(=O)(=O)c1ccc2ccccc2c1	24*	-16%	2%	0%	77*	-3%
CCc1ccc(CNC(=O)c2ccc(CS(=O)(=O)Cc3ccccc3C)o2)cc1	/	-2%	-1%	/	/	/
COc1ccc(-c2oc3ccc(C)cc3c(=O)c2O)cc1OC	/	/	/	2%	/	/
O=C(c1ccc(-c2ccccc2)c(F)c1)C1CCCN(CCO)C1 (stereo not drawn)	15*	0%	-2%	4%	68	1%
SMILES	Cycloheximide cs	Sm TGR inh	Tb PYK inh	Giardia FBPA inh	Shiga toxin inh	LmPK inh
C=CCN(CC=C)CCOc1cc(C)ccc1[N+](=O)[O-]	18*	-36%	12%	?	40*	-6%
CCN(CC)c1ccc(/C=N/NC(=O)OC)c(O)c1	55*	9%	-7%	-24%	64*	-5%
C(=N\NC(=Nc1ccccc1)c1ccccn1)/c1ccccn1	14*	?	8%	-26%	28	0%
COc1ccc(C2C=C3CNS(=O)(=O)C3CC2OC(=O)c2ccc(C(F)(F)F)cc2)cc1 (stereo not drawn)	-10	/	/	-25%	-11	/
CCC1CN(S(=O)(=O)c2cc(-c3onc(C)c3C)ccc2C)c2cc(Cl)ccc2O1 (stereo not drawn)	/	6%	3%	/	/	/
O=C1NC[C@H](CCCCN2C[C@@H](Cc3ccccc3)N(Cc3ccccc3)C(=O)C2=O)N(CCC2CCCCC2)C1=O	/	/	-3%	/	/	/
CC1=CN2C(=N)/C(=C/c3ccco3)C(=O)N=C2S1	47*	-17%	3%	8%	72*	-19%
COC(=O)C(C(=O)OC)[C@@H]1c2ccccc2[C@H]2C(=C[C@@H](C)[C@H]3C(=O)N(c4ccccc4)C(=O)[C@H]32)N1C(=O)OC	/	/	/	3%[12.9 µM]	/	2%[11.5 µM]
O=C(O)[C@@H]1CCCN1	/	/	-2%	/	/	/
Cc1nn(CC(=O)N2c3ccccc3NC(=O)C2(C)C)c(C)c1[N+](=O)[O-]	8	-13%	3%	5%	-4	7%
COC(=O)c1ccc(NC(=O)C2C3C=CC(O3)C2C(=O)O)cc1 (stereo not drawn)	20*	?	-3%	8%	30*	-1%
COc1ccc2c(c1)C(=O)c1ccccc1CO2	53*	?	-3%	-4%	117*	-17%
Cc1ccc(-c2csc3nc(C)n(-n4c(C)ccc4C)c(=O)c23)o1	-2	6.3µM*	-31%	-9%	-14	1%
CC[C@@H]1O[C@]2(C=C[C@@H]1C)C[C@H]1C[C@H](CC=C(C)[C@@H](O[C@@H]3C[C@H](OC)[C@H](O[C@@H]4C[C@H](OC)[C@H](O)[C@H](C)O4)[C@H](C)O3)[C@@H](C)C=CC=C3CO[C@@H]4[C@@H](O)C(C)=C[C@@H](C(=O)O1)[C@]34O)O2	/	/	/	-11%[21.7 µM]	/	/
CCN(CC)c1ccc(/C=N/NC(=O)c2ccoc2C)c(O)c1	27*	18%	-3%	6%	93*	-5%
Cc1cc(OCC(=O)Nc2ccc(-c3nc4cc(Cl)ccc4o3)cc2)cc(C)c1Cl	/	3%	0%	/	/	/
Cc1ccc(NC(=O)C2CCCN(S(=O)(=O)c3ccc4c(c3)CCCC(=O)N4)C2)cc1Cl (stereo not drawn)	/	2%	5%	/	/	/
CC1(C)CC(=O)C(C=NCCN2CCN(C(=O)C34CC5CC(CC(C5)C3)C4)CC2)=C(O)C1	9	25µM*	2%	-4%	19	4%
CCOc1ccc(S(=O)(=O)Nc2nc3ccc(OC)cc3s2)cc1	-2	-5%	-3%	14%	-6	2%
Cc1[nH]c(=O)n(C(C)(C)C)c(=O)c1Cl	-1	/	/	3%	0	/
